In the library only some 1.9% were active in any assay of this set; here they are far more common.
dFosB activator – mouse delta FosB homodimer activation. P13346. purified delta FosB, TAMRA-CDK5 oligo fluorescence polarization; percent of positive-control signal above neutral wells. activation, % at 25 µM. 340,000 tested, 0.99% active. AID 493131;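 active = mean activation above about 17%, with every replicate also reaching it, limit read from the data, passing the limit was not always enough; inconclusive = only one of the two conditions met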
Target sequence (P13346 whole entry, looked up): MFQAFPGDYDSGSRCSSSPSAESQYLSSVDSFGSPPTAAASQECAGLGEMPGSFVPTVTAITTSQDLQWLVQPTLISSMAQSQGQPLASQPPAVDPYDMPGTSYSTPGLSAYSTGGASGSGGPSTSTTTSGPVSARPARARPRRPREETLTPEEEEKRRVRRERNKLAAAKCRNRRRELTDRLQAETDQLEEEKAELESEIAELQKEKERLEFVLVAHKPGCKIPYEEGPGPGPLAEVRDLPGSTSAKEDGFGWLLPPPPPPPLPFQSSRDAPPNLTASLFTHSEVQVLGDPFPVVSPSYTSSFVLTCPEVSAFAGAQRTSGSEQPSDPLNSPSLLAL
14-3-3 Bad PPI – disrupts binding of bovine 14-3-3 zeta to phospho-Bad peptide; P63103; TR-FRET 14-3-3zeta/Dy647-pBad peptide displacement, 1 h; inhibition, % at 21.7 µM; 220,000 tested, 0.71% active;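 active = inhibition above about 70%, limit read from the data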
Target sequence (P63103 whole entry, looked up): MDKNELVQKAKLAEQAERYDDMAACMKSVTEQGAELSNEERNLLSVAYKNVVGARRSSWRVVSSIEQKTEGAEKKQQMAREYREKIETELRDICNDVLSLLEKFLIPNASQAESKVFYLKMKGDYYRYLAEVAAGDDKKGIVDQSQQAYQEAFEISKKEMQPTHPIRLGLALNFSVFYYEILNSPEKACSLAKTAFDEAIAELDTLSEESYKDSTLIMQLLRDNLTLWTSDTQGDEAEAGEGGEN
HMGR II inh – inhibitors of class II HMG-CoA reductase from Enterococcus faecalis; AID 1066; 190,000 tested, 0.41% active; purified E. faecalis HMGR, NADPH absorbance 340 nm kinetic; inhibition, % at 10 µM;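 active = inhibition above a set limit, the median over all tested compounds plus 3 SD, cut at about 9.5% in these data; inconclusive = no clear call, values can overlap the other calls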;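 also: enzyme runs in reverse so mevalonate oxidation gives rising NADPH absorbance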
p47phox inh – blocks human p47phox regulatory protein of NADPH oxidases. P14598. p47phox/p22phox peptide binding, fluorescence polarization, 2 h. inhibition, % at 24.7 µM. 220,000 tested, 0.53% active;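 active = inhibition above about 30%, limit read from the data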
Each line names hits and unclear results; the compound was inactive in the other large screens; [ ] = dose if it differs, or a comment.

NC(=O)CCn1c(=O)oc2ccccc21	p47phox inh 68
O=C1NC(=S)S/C1=C/c1ccc(N2CCOCC2)o1	dFosB activator 49
O=C(NCCCN1CCOCC1)C1CC(=O)N(CCc2ccccc2)C1 (stereo not drawn)	none
Cc1cc(C(=O)OCC(=O)NCc2ccccc2Cl)c(C)o1	14-3-3 Bad PPI 72
OCCN(CCO)c1ncnc2c1sc1nc(N3CCOCC3)c3c(c12)CCCC3	none
Cc1cccc(C)c1NC(=O)N1C(C(=O)O)CSC1C(=O)O (stereo not drawn)	p47phox inh 67 (no result: 14-3-3 Bad PPI)
COc1ccc(CCC(=O)O)c(O)c1	none (no result: HMGR II inh)
COc1ccc(CNc2ccc(C(=O)O)cc2)cc1	none
CC(=O)c1ccc(NC(=O)CN(C)CC(=O)Nc2cccc(F)c2)cc1	14-3-3 Bad PPI 90
O=C(O)CCCc1ccc2ccc3cccc4ccc1c2c34	none (no result: 14-3-3 Bad PPI, HMGR II inh, p47phox inh)
Cc1nn(-c2ccccc2)c(C)c1/C=N/Nc1nc2ccccc2[nH]1	dFosB activator 27
CCOC(=O)C1=C(COc2ccc(C)cc2)NC(=O)NC1c1cc(C)ccc1C (stereo not drawn)	p47phox inh active
CC(NC(=O)Nc1nnc(C(F)(F)F)s1)N1C(=O)C2C3C=CC(C3)C2C1=O (stereo not drawn)	14-3-3 Bad PPI 79
COc1cc(Sc2ccc(C)cc2)c(OC)cc1N	14-3-3 Bad PPI 76
O=C(CCn1c(=O)sc2ccccc21)NCCCn1ccnc1	none
Cc1cc(NC(=O)C2CCCN2C(=O)Nc2cccc(Cl)c2)ccc1-n1cnnn1 (stereo not drawn)	none
O=C(Nc1ccc(N2CCCCC2)cc1)c1ccc2c(c1)OCCO2	HMGR II inh 27
COc1ccc(C(=O)Nc2ccc(N3CCCC3)cc2)cc1	dFosB activator 29 (no result: 14-3-3 Bad PPI)
CCCS(=O)(=O)N1CCN(C2Cc3ccccc3C2)CC1	none (no result: HMGR II inh)
CCOC(=O)C1CCCN(CC(=O)Nc2c(C(=O)OC)[nH]c3ccc(C)cc23)C1 (stereo not drawn)	none
COc1ccc(N2C(=O)CC(SCc3ccc(Cl)cc3)C2=O)cc1 (stereo not drawn)	none (no result: HMGR II inh)
COc1cc([N+](=O)[O-])ccc1-c1ccc(/C=N/NC(=O)c2ccccc2O)o1	14-3-3 Bad PPI 89 (no result: dFosB activator, HMGR II inh)
O=C(Nc1cccc(S(=O)(=O)N2CCCCC2)c1)C1CC(=O)N(Cc2ccccc2)C1 (stereo not drawn)	none (no result: 14-3-3 Bad PPI, HMGR II inh, p47phox inh)
CCN(CC)C(=S)NC(=O)c1cccnc1	HMGR II inh 18
Cc1ccc(SCCNC(=O)c2ccc(CN3CCOCC3)cc2)cc1	none
CC1(C)CC(=O)C2=C(C1)Nc1cc3c(cc1C2c1ccc2c(c1)OCO2)OCO3 (stereo not drawn)	p47phox inh 59
Clc1ccc(Cc2ccc(SCc3ccccc3)nn2)c(Cl)c1	14-3-3 Bad PPI 72
Cc1csc(SCC(=O)Nc2ccccc2C)n1	none (no result: 14-3-3 Bad PPI, HMGR II inh, p47phox inh)
O=C(Cc1ccccc1)Nn1cnc2ccccc21	14-3-3 Bad PPI 78
N#Cc1c(-c2ccccc2)nc(SCC(=O)Nc2ccccc2)[nH]c1=O	none
CC1(C)C(=O)Nc2ccccc2N1C(=O)COC(=O)Cc1ccccc1F	none (no result: 14-3-3 Bad PPI, HMGR II inh, p47phox inh)
O=C(CCNc1ccc(F)cc1)c1cc2ccccc2o1	p47phox inh 61.6
CC(=O)N1CC2(C)CN(C(C)=O)CC(C)(C1)C2	HMGR II inh 22
COc1cc(/C=C2\C(=O)ON=C2c2ccccc2)cc(Cl)c1O	dFosB activator 18
O=C(Nc1ccc2c(c1)OCO2)c1cc2ncc(Br)cn2n1	dFosB activator 28 (no result: 14-3-3 Bad PPI)
Cc1cc(C)cc(-n2c(C)cc(/C=N\NC(=O)COc3cccc4cccnc34)c2C)c1	none
CCOc1ccc(N2C(=O)c3ccc(C(=O)OCC(=O)N(CC)C4CCS(=O)(=O)C4)cc3C2=O)cc1 (stereo not drawn)	p47phox inh 44
Cc1ccc2cc(C)c(NCCO)nc2c1	none
OCCNCCOCCOc1ccccc1-c1ccccc1	none
CN(CCCS(=O)(=O)[O-])c1ccc(/C=C/c2ccc3ccccc3[n+]2C)cc1	none (no result: 14-3-3 Bad PPI, HMGR II inh, p47phox inh)
CCc1ccc(OCCNc2cc(N3CCNC(C)C3)ccc2[N+](=O)[O-])cc1 (stereo not drawn)	dFosB activator 45 (no result: 14-3-3 Bad PPI, HMGR II inh, p47phox inh)
C1=CC2CC1CC2CN1CCN(c2ccccc2)CC1 (stereo not drawn)	14-3-3 Bad PPI 75
O=C(CSc1nnc(SCc2cccc3ccccc23)s1)N=Nc1c(O)[nH]c2ccccc12	p47phox inh 32 (no result: dFosB activator)
CNC(=O)c1nnn(Cc2ccccc2)c1NC(C)=O	none
N#CCCCn1c(=O)oc2ccccc21	HMGR II inh 15
Oc1ccccc1Nc1nc(NCC2CCCO2)c2ccccc2n1 (stereo not drawn)	dFosB activator 25, 14-3-3 Bad PPI 77
Cc1cccc(N(CC(=O)N/N=C/c2ccccc2C(=O)O)S(C)(=O)=O)c1C	none (no result: HMGR II inh)
CCc1cc(=O)oc2c3c(cc(OCC(=O)NCc4ccco4)c12)OC(C)(C)CC3	none (no result: 14-3-3 Bad PPI, HMGR II inh, p47phox inh)
CCOc1cc2[nH]c(=S)n(Cc3ccc(C(=O)NCC(OC)OC)cc3)c(=O)c2cc1OCC	none
CCOC(=O)c1c(NC(=O)C2CC2)sc2c1CC(C)(C)OC2	14-3-3 Bad PPI 91.4 (no result: HMGR II inh)
CCOc1ccc(-c2nc3ccccc3c(=O)o2)cc1	HMGR II inh 12
COc1ccccc1-c1nnc2sc(-c3ccc(N(C)C)cc3)nn12	none
COc1cc(/C=C2/C(=N)N3C=CSC3=NC2=O)ccc1OCCCOc1cc(C)ccc1C	none
Cc1ccc(NS(=O)(=O)c2ccc(NC(=O)c3ccccc3C(=O)O)cc2)c(C)c1	none (no result: 14-3-3 Bad PPI, HMGR II inh, p47phox inh)
COc1ccc(-n2cccc2/C=C2\C(=N)N3N=C(c4ccco4)SC3=NC2=O)cc1	14-3-3 Bad PPI 82
Cc1cc(-n2c(C)cc(C(=O)CN3C(=O)C(=O)N(C)C3=O)c2C)no1	none (no result: 14-3-3 Bad PPI, HMGR II inh, p47phox inh)
O=C(CSc1nnc(-c2cccc(F)c2)o1)N1CCOCC1	none (no result: 14-3-3 Bad PPI, HMGR II inh, p47phox inh)
CC(CC(=O)NCc1ccc(Cl)cc1)S(=O)(=O)c1ccc2c(c1)NC(=O)CO2 (stereo not drawn)	none (no result: 14-3-3 Bad PPI, HMGR II inh, p47phox inh)
COc1cc(C2N=C(c3ccccc3)NO2)cc(Br)c1O (stereo not drawn)	p47phox inh active
O=C(O)c1ccc(Cl)c2c1C1C=CCC1C(c1ccccn1)N2 (stereo not drawn)	p47phox inh 40 (no result: dFosB activator)
CCC1=NN2C(=N)/C(=C\c3cccn3-c3ccc(Br)cc3)C(=O)N=C2S1	14-3-3 Bad PPI 79, p47phox inh 43
O=C(N=C1c2ccccc2CN1c1cccc(Cl)c1)c1cccnc1	none
COc1ccc(-[n+]2c(C)cc(/C=C3\Sc4ccccc4N3C)cc2C)cc1	dFosB activator 29
COc1ccc(OC)c(N)c1	p47phox inh 106
CC1CCC2(CC1)NC(=O)N(CC(=O)N(Cc1ccccc1)C(C)(C)C)C2=O (stereo not drawn)	none (no result: 14-3-3 Bad PPI, HMGR II inh, p47phox inh)
CCN(CC(=O)Nc1cc(Cl)ccc1C)C(=O)c1cc(S(=O)(=O)N2CCCCCC2)ccc1OC	none (no result: 14-3-3 Bad PPI, HMGR II inh, p47phox inh)
CCc1nnc(NC(=O)CSc2ncnc3c2oc2ccccc23)s1	14-3-3 Bad PPI 73
c1ccc(-c2cnc(-c3ccccc3)nc2)cc1	none
O=[N+]([O-])c1cc(Oc2cccnc2)cc([N+](=O)[O-])c1	none
Cc1ccc(NS(=O)(=O)c2ccc(NC(=O)c3ccc(-c4ccccc4)cc3)cc2)c(C)c1	dFosB activator 54.4 (no result: 14-3-3 Bad PPI, HMGR II inh, p47phox inh)
